Bioassay records (PubChem)
S2 tox: viability counter-screen for ATXN expression inhibitors; actives 0.49% (n = 400,000); S2 cells (HEK-293 line with an ATXN2-luciferase reporter) viability, CellTiter-Fluor protease fluorescence, 24 h; Potency, µM (series often up to 56.7 µM), most hits filed as cytotoxic; note: nearly all actives have a fitted effect of over 40% in size
HT1080 IDH1KD tx: toxicity to HT-1080 IDH1 knockdown cells (counter line); HT-1080 IDH1 knockdown viability, ATP luminescence, 48 h; Potency, µM (doses to about 46.1 µM), without a hit: top-dose activity, negative = toxicity, usual class: cytotoxic; actives 2% (n = 360,000);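 note: 0% = DMSO wells and -100% = cell-free medium wells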
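% activity derives from luminescence (CellTiter-Glo), normalised to DMSO and no-cell wells. HT-1080-IDH1KD cells, 750/well, had 48 h compound exposure at 37 °C.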
HT1080NT lethal: kills 2HG-producing HT-1080-NT fibrosarcoma cells. HT-1080-NT fibrosarcoma viability, CellTiter-Glo ATP luminescence, 48 h. Potency, µM (highest dose often 46.1 µM), without a hit: at the highest dose activity, negative = less viability, actives largely listed as cytotoxic. actives 1.6% (n = 360,000). AID 686970;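 note: NT is the 2HG producing partner of a matched IDH1 knockdown line; 0% = DMSO-treated cells and -100% = media-only wells without cells; nearly all actives have a fitted effect of over 55% in size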
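Compounds were tested in concentration-response format on HT-1080-NT cells for 48 hours at 37 degrees C. Cell viability came from CellTiter-Glo luminescence; curves were classified by r2, response magnitude and activity.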
TGFb SMAD3 inh: TGF-b pathway inhibition; Potency, µM (series often up to 46.1 µM), inactives show top-dose activity, negative = inhibition, most hits filed as inhibitors; actives 1.2% (n = 410,000); AID 588855; HepG2 CAGA-GFP TGF-b/SMAD3 reporter, GFP fluorescence, 18 h; TGF-beta stimulated, 500 pg/mL final; note: % is set by controls: 0 for no effect and ±100 for the full control effect; nearly all actives have a fitted effect of over 65% in size
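HEPG2 CAGA-GFP reporter cells (1000/well, DMEM with 1% FBS) received compounds, then recombinant TGF-beta at 500 pg/mL final for 18 hours at 37 degrees C. Per-cell GFP summed per well was normalised to unstimulated and stimulated DMSO controls before curve fitting.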
HepG2 tox: counter-screen for TGF-b inhibitors: cytotoxicity in HepG2 cells; actives 0.76% (n = 410,000); Potency, µM (highest dose often 46.1 µM), inactives show at the highest dose activity change, negative = cytotoxicity, hits mostly cytotoxic; HepG2 CAGA-GFP viability, ATP luminescence, 18 h
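HepG2 CAGA-GFP cells (1000/well, DMEM with 1% FBS) received compound, then TGF-beta at 500 pg/mL final, and were incubated 18 hours at 37 degrees C. Viability was read by CellTiter-Glo luminescence. Media-only wells were set as complete cell-killing and DMSO as no toxicity.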
ATXN2 expr inh: inhibitors of ATXN2 expression | actives 0.72% (n = 360,000) | HEK-293 ATXN2-luciferase reporter, luminescence, 24 h | AID 1745845 | Potency, µM (doses to about 57 µM), without a hit: at the highest dose activity change, negative = inhibition, actives largely listed as inhibitors; note: % is set by controls: 0 for no effect and ±100 for the full control effect; nearly all actives have a fitted effect of over 55% in size
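qHTS (up to 57 uM final) was run with 24 h compound exposure of reporter cells at 37 °C. Each well was multiplexed: SteadyGlo luminescence measured ATXN2-luciferase expression after a fluorogenic Gly-Phe-AFC viability readout (25 uM final).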
Numbers without * were called inactive; i = inactive; u = inconclusive; x = no result shown; [ ] = remark or other dose. Rows were chosen to be rich in hits. Some 3.9% of all compounds tested hit in one or more screens of this group. Calls come from the whole dose curve; as a rule, active = well fitted curve in the direction sought with a large enough effect; inconclusive = small, poorly fitted or top-dose-only effect, or another doubt; inactive = no such curve, though single readings can be large; an effect the other way counts as inactive or inconclusive. Potency is the fitted concentration of half-maximal effect.

SMILES	S2 tox	HT1080 IDH1KD tx	HT1080NT lethal	TGFb SMAD3 inh	HepG2 tox	ATXN2 expr inh
COC(=O)CSC1=C(C#N)C(c2cccc(OC)c2)CC(=O)N1 (stereo unspecified)	u	-2.1%	5.9%	-0.9%	8.5%	-7.8%
O=Nc1ccc(/C=C/c2ccnc3ccccc23)cc1	x	x	x	-6.3%	-26.5%	x
CCSc1ncc(Cl)c(C(=O)Nc2ccccc2)n1	i	-9.6%	3.9%	18.1%	4.0%	16.1%
COCCCNC(=O)Cn1c(=O)n(-c2ccccc2)c(=O)c2c1c1cc(OC)ccc1n2C	i	x	x	0.0%	-4.6%	1.9%
COC(=O)c1ccc(C(=O)OC)c(NC(=O)CSc2nc(-c3ccco3)cc(C(F)(F)F)n2)c1	i	6.7%	11.5%	-5.9%	3.3%	7.7%
COc1cc(OC)cc(C(=O)NCc2ccc3c(c2)CCN3C(=O)c2ccccc2)c1	x	x	x	10µM*	-16.0%	x
O=C(N/N=C/c1ccc(Br)s1)c1cccnc1	i	11.4%	9.7%	-4.5%	-27.8%	2.8%
CCCCCc1cc(=O)oc2c(C(CCN3CCCC3)c3cc(OC)c(OC)c(OC)c3)c(OC)cc(OC)c12 (stereo unspecified)	x	u	u	u	15.8µM*	u
CCCCCCc1cc2cc(C(=O)OCC)c(=O)oc2cc1O	i	-10.8%	2.4%	2.4%	-28.2%	x
COc1ccc(C)c2sc(N(CCN(C)C)C(=O)/C=C/c3cccs3)nc12	u	u	20.6µM*	u	11.2µM*	u
Clc1cccc(Cc2c(-c3ccco3)nc3ccc(Cl)cn23)c1	x	18.4µM*	23.1µM*	17.8µM*	-113.1%	u
COc1cccc(CNC(=O)c2cc3cc(C)ccc3n2C)c1	i	x	x	6.1%	-3.0%	96.9%
O=C(c1cccs1)N1CCN(c2cccc(Cl)c2)CC1	i	-0.3%	1.3%	-2.1%	-29.6%	-35.0%
NC1=NC[C@H](CC2CCCCC2)N1CCc1cc(C(F)(F)F)cc(C(F)(F)F)c1	u	u	u	u	20µM*	u
CCOC(=O)c1c(C)sc2c1N(C(=O)CN(CC)CC)c1cc(Cl)ccc1S2	u	u	u	u	-14.2%	31.6µM*
CCOC(=O)Cn1c(=N)n(CCOc2ccc3ccccc3c2)c2ccccc21	u	u	u	11.2µM*	-100.3%	-23.2%
Cc1cc(C)c2c(SC(C)C)nc(N)nc2n1	i	-5.5%	2.7%	5.6%	1.0%	x
CC1=C(c2ccc(C)cc2)S(=O)(=O)N(Cc2ccc(C(=O)NCc3cccc(C)c3)cc2)C1=O	x	x	x	-16.0%	0.2%	x
CCCNC(=S)Nc1cccc(C(F)(F)F)c1	i	-4.0%	-5.8%	13.1%	-15.0%	-1.5%
O=C1/C(=C/c2ccncc2)CCC/C1=C\c1ccncc1	u	4.11µM*	4.61µM*	3.16µM*	12.6µM*	14.1µM*
COc1ccc2cc(CNCc3ccccc3C(F)(F)F)c(N3CCCC(CO)C3)nc2c1 (stereo unspecified)	i	x	x	x	x	x
CN(C)c1ccc(C(=O)Nc2nc3c(s2)CCCC3)cc1	u	-17.5%	0.9%	-19.3%	-5.1%	u
CNCCCOc1ccc(Cl)cc1C(C)(C)C	u	23.1µM*	u	u	-101.0%	u
CCSC(=O)N1CCN(/[N+]([O-])=N/Oc2ccc([N+](=O)[O-])cc2[N+](=O)[O-])CC1	x	x	x	u	-108.3%	x
O=C1C(Cl)=C(N2CCCCC2)C(=O)C(Cl)=C1c1cnc(N2CCCCC2)s1	u	16.4µM*	u	-9.4%	-32.1%	u
SMILES	S2 tox	HT1080 IDH1KD tx	HT1080NT lethal	TGFb SMAD3 inh	HepG2 tox	ATXN2 expr inh
O=[N+]([O-])/C=C/c1cc2ccccc2[nH]1	u	-3.2%	-8.7%	u	20µM*	x
Cc1cccc(S(=O)(=O)c2cn(C)c3cc(N4CCCCCC4)c(F)cc3c2=O)c1	x	x	x	-13.2%	-12.2%	x
COc1cc(OC)c2ccc(=O)oc2c1C(CCN1CCCC(C)C1)c1ccc2c(c1)OCO2 (stereo unspecified)	28.2µM*	-8.9%	-8.2%	u	-46.0%	-21.3%
O=[N+]([O-])c1ccc(O/N=[N+](\[O-])N2CCCCC2)c([N+](=O)[O-])c1	x	x	x	4.0%	-1.9%	x
O=C(CSc1nnc(-c2ccco2)c(-c2ccco2)n1)Nc1ccccc1	i	-0.9%	-5.4%	-18.5%	7.1%	-16.9%
CCOc1ccccc1-c1c2cc(O)c(=O)cc-2oc2cc(O)c(O)cc12	x	u	u	2.82µM*	-2.8%	u
Cn1c(=N)n(CC(=O)c2ccc(Br)cc2)c2ccccc21	u	23.1µM*	u	4.9%	-35.9%	6.1%
O=C(Cn1cnc2sc(-c3ccccc3)cc2c1=O)NCCc1ccccc1	u	-4.7%	-5.7%	7.6%	-14.0%	u
CCOc1ccc(Nc2c(S(=O)(=O)c3ccccc3)cnc3ccc(CC)cc23)cc1	u	x	x	11.2µM*	-27.3%	u
CC(=O)c1c(C)[nH]c(C(=O)CSc2nnc(-c3ccccc3)n2Cc2ccc3c(c2)OCO3)c1C	i	23.1µM*	u	-3.8%	-41.6%	u
